GDH-TPI inh: counter-screen for M. tuberculosis FBA inhibitors: GDH-TPI coupled enzymes; hit rate 1.2% among 360,000; GDH-TPI coupled enzyme counterscreen, NADH absorbance; inhibition, % at 4.8 µM; in the data active = inhibition above about 30%;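 note: 0% = DMSO wells and 100% = wells lacking the enzyme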
Rv3671c inh: inhibitors of M. tuberculosis serine protease Rv3671c; P9WHR9; inhibition, % at 5.96 µM; hit rate 0.048% among 320,000; in the data active = inhibition above about 38%;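 note: extracellular domain of Rv3671c used as enzyme; 0% = enzyme with DMSO and 100% = no enzyme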
Target sequence (P9WHR9 whole entry, looked up, the tested form may be a part): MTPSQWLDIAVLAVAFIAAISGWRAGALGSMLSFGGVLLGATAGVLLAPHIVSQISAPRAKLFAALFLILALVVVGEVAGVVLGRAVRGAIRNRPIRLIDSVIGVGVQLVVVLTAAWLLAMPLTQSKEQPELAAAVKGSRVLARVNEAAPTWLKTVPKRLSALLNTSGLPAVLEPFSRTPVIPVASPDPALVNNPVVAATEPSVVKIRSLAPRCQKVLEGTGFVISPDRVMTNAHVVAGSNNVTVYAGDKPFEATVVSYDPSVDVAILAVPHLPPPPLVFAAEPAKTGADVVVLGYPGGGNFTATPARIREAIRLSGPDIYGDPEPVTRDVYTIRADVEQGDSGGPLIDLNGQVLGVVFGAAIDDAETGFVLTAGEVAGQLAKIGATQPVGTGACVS
Mtb betalactam: beta-lactam sensitization of Mtb H37Rv; M. tuberculosis H37Rv growth with meropenem, percent inhibition; inhibition, % at 25 µM; hit rate 0.27% among 330,000;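 note: growth measured after seven days incubation then overnight dye step; 0% = bacteria only wells and 100% = bacteria with antibiotic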
Mtb UGM inh: inhibitors of M. tuberculosis UDP-galactopyranose mutase; inhibition, % at 10 µM; purified UGM, fluorescence polarization probe displacement; hit rate 0.06% among 320,000; in the data active = inhibition above about 10%, passing the limit was not always enough; inconclusive = no clear call, values can overlap the other calls
RecA splice inh: Mtb RecA intein splicing inhibition. P9WHJ3. cell-free RecA intein splicing, fluorescence. inhibition, % (concentration not given with the values). hit rate 0.75% among 290,000. AID 2221; in the data active = inhibition above about 30%; inconclusive = no clear call, values can overlap the other calls;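 note: 0% = vehicle wells and 100% = reference inhibitor control wells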
FBA Mtb inh: Mtb fructose-bisphosphate aldolase inhibition; P9WQA3; purified M. tuberculosis FBA, fluorescence read-out; inhibition, % at 1 µM; hit rate 2.3% among 360,000; AID 588726; in the data active = inhibition above about 27%;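 note: 0% = vehicle and 100% = reference inhibitor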
GFP chromophore: counter-screen GFP chromophore formation inhibition; shares compounds with RecA splice inh; cell-free GFP chromophore formation, fluorescence; EC50, µM; hit rate 83% among 2,100; AID 434968
* marks the source's active call; other numbers are inactive results; ? = inconclusive; / = no result given. Sampled rows, rich in hits. Any-hit rate of the full collection: about 4%. Unless noted, the rule behind the calls is not given here.

SMILES	GDH-TPI inh	Rv3671c inh	Mtb betalactam	Mtb UGM inh	RecA splice inh	FBA Mtb inh	GFP chromophore
COc1ccc(CNc2nc3nc(C)cc(C)n3n2)cc1OC	13	-3	-12	0	-19	-2	/
O=S(=O)(c1ccccc1)c1ncc(C(F)(F)F)cc1Cl	2	/	/	/	63*	4	25*
Cc1ccc2nc(-c3ccc(NC(=S)NCCC(C)C)cc3)sc2c1	21	7	-7	-4	-4	27	/
CCc1nnc(NC(=O)c2nc(S(=O)(=O)Cc3ccc(C)cc3)ncc2Cl)s1	8	5	-1	-2	76*	-2	20*
O=C1NCCCc2c1oc1cc(Br)c(O)c(Br)c21	21	6	-4	-1	-13	-1	/
Cc1cc(C)nc(SCC(=O)Nc2ncc(C(F)(F)F)cc2Cl)n1	-5	-3	1	-1	-1	2	/
Cc1cccc(Oc2nc(-c3ccccc3)cc(C)c2S(C)(=O)=O)c1C	-9	-12	-7	-1	14	13	/
Cc1oc2c(C)c3oc(=O)c4c(c3cc2c1C)CCCC4	8	-7	6	0	-3	1	/
COCc1cc(OC)nc(-c2csc(C)n2)n1	-10	4	1	-2	0	0	/
CC1(C)Cc2c(C#N)c(NCCCO)nc(-c3ccccc3)c2CO1	0	0	-3	1	-2	13	/
CCOc1ccc(/C=N/NC(=O)c2[nH]ncc2Br)c(O)c1	25	8	13	-2	/	11	/
CCOC(=O)c1nn(-c2ccccc2C)c(=O)c2c(N)scc12	2	-14	0	-1	48*	-4	>38
O=C(CCl)c1ccc(Cc2ncc(C(F)(F)F)cc2Cl)s1	1	5	93	2	79*	0	3.4*
COc1ccc2ccc3c(c2c1)N=C[C@]1(O3)N(C)c2ccccc2C1(C)C	12	-85	15	1	89*	3	12*
N#CC1=C(N)Oc2n[nH]c(-c3ccncc3)c2C1c1ccsc1 (stereo not drawn)	5	-9	-16	2	54*	5	38*
CCCCN(CCCC)c1ccc(C(=O)c2ccccc2C(=O)O)c(O)c1	30	-2	4	6	4	-2	/
COc1cc(/C=C2/C(=O)N(c3cccc(Br)c3)N=C2C)cc(OC)c1O	9	-210	3	-5	87*	0	4.3*
COc1ccc(NC(=O)C2Cc3c(-c4ccc(NC(C)=O)cc4)ccnc3O2)cc1OC (stereo not drawn)	3	/	/	/	/	4	/
CC(C)Cc1nnc(NC(=O)C2CCN(C(=O)c3ccc(Cl)cc3)CC2)s1	-2	8	2	-1	0	-1	/
CC(=O)N(CCC(Cc1ccccc1)c1ccc2c(c1)OCO2)Cc1ccccc1F (stereo not drawn)	2	-5	-3	2	36*	5	>38
COCc1[nH]nc2c1C1(CCSCC1)C(C#N)=C(N)O2	6	-14	3	0	74*	4	20*
O=C(/C=C/c1ccc(Cl)cc1)N1CCN(c2ccccn2)CC1	9	-4	3	0	0	0	/
NC(Cc1ccc(C(F)(F)F)cc1)c1csc(Nc2cnccn2)n1 (stereo not drawn)	5	/	/	/	/	1	/
Cc1cc2cc3c(cc2nc1SCC(=O)Nc1ccccc1)CCC3	-11	1	2	-1	1	-4	/
CN1CCc2cc3c(c4c2C1Cc1ccccc1-4)OCO3 (stereo not drawn)	10	-46	99	4	55*	-2	0.87*
CCOC(=O)c1c(C)[nH]c(C(=O)Nc2ccc(C)c(Cl)c2)c1C	/	-10	0	0	2	/	/
Nc1c(N2CCCC2)cc(Cl)c2nonc12	14	-37	-18	0	70*	-1	5.1*
CC(=O)N(Cc1ccc(F)cc1)C1=C(NCc2ccccc2)C(=O)c2ccccc2C1=O	2	/	/	/	77*	2	5.9*
Clc1ncnc2scc(C3COc4ccccc4O3)c12 (stereo not drawn)	-4	-12	-8	-1	67*	3	20*
C[C@@H]1CN([C@H](C)CO)C(=O)c2cc(Br)cnc2O[C@@H]1CN(C)C(=O)C1CCOCC1	13	/	/	/	/	-5	/

High-throughput results as filed in PubChem BioAssay.
